# Laboratory results: PubChem BioAssay AID435003 (Sanford-Burnham Center for Chemical Genomics, 2010)
# Among all 330,000 compounds or so, about 1,700 (0.52%) were called active. This is one part of a sample in which actives are shown more often than they occur. No stated cut-off is given here; in the data, active means inhibition above about 50%; inactive means the rest.
# Assay: inhibitors of induced NF-kB luciferase reporter, primary screen, TCR NF-kB activation inhibitor project, cell-based, luminescence, uHTS (AID 435003)
# Conditions: Jurkat, PMA/ionomycin-induced NF-kB luciferase reporter, at 4 µM, active compounds read high
row,SMILES,inhibition
1,CCOC(=O)c1cccc(NC(=O)C2CCN(c3ncnc4c3nc3n4CCCCC3)CC2)c1,12.1% (inactive)
2,O=C(Nc1ccc(Cl)cc1)C1c2cccc[n+]2CC(=O)N1Cc1ccc2c(c1)OCO2 (configuration not stated),-3.1% (inactive)
3,O=C(NCc1ccccc1)C(=O)NCC1OCCN1S(=O)(=O)c1ccc(Br)cc1 (configuration not stated),13.9% (inactive)
4,COc1cccc(-n2c(=S)[nH]c3c(oc4ccccc43)c2=O)c1,-22.5% (inactive)
5,CC(=NCc1ccco1)c1c(C(F)(F)F)[nH]n(-c2nc3ccccc3s2)c1=O,-104% (inactive)
6,COc1ccc(CC(=O)Nc2nc(-c3ccc(F)c(F)c3)cs2)cc1OC,55.3% (active)
7,CCOc1ccccc1OCCCNCc1ccccc1,-8.28% (inactive)
8,Cc1ccc(-n2c(C)cc(/C=N/Nc3ccc([N+](=O)[O-])cn3)c2C)c(C)c1,15.1% (inactive)
9,CS(=O)(=O)N1CCN(C(=O)c2cc3ccccc3oc2=O)CC1,2.45% (inactive)
10,CC(C)(C)NS(=O)(=O)CC12CCC(CC1=O)C2(C)C (configuration not stated),-14% (inactive)
11,CCOc1ccc(/C=N/NC(N)=S)cc1,-13% (inactive)
12,Cc1onc(-c2ccc(Cl)cc2)c1-c1ccnn1S(=O)(=O)c1ccc(Cl)cc1,9.53% (inactive)
13,CCN(CC)CCCNC(=O)c1cc2c(=O)[nH]c3ccc(C)cc3c2s1,-1.96% (inactive)
14,COc1cccc(/C=N/NC(=O)c2[nH]nc3c2CCc2ccccc2-3)c1O,60.8% (active)
15,C[C@H](NC(=O)c1ccccc1Cl)C(=O)OCCOc1cccc(Cl)c1,-1.51% (inactive)
16,COc1ccc(Cc2cc(-c3ccc(F)cc3)n[nH]c2=O)cc1,-2.24% (inactive)
17,C[C@H](CO)N1C[C@H](C)[C@@H](CN(C)C(=O)NC2CCCCC2)Oc2ccc(NC(=O)c3ccncc3)cc2C1=O,7.62% (inactive)
18,Cc1ccc(NC(=O)Cn2nnc(C(=O)NCc3ccco3)c2N)c(C)c1,-3.15% (inactive)
19,O=C(/C=C/c1ccc([N+](=O)[O-])o1)NNC(=O)c1ccc(F)cc1,75.6% (active)
20,Cc1ccc(CN2CCN(Cc3ccc(OCCO)cc3)CC2CCO)o1 (configuration not stated),3.63% (inactive)
21,COc1ccc(C(=O)N2CCN(c3ccc(C(C)=O)cc3F)CC2)cc1S(=O)(=O)NC1CC1,-20.9% (inactive)
22,O=C1CC(N2CCN(C(c3ccccc3)c3ccccc3)CC2)C(=O)N1 (configuration not stated),4.97% (inactive)
23,C=CCn1c(SCc2c(C)noc2C)nc2sc3c(c2c1=O)CCC(C)C3 (configuration not stated),69.9% (active)
24,COc1ccc(/C=N/NC(=O)C(C)N(c2ccc(OC)cc2)S(C)(=O)=O)cc1 (configuration not stated),13.9% (inactive)
25,Cc1ccc(S(=O)(=O)N/N=C(\c2ccccc2)C2CC2)cc1,-1.73% (inactive)

row,SMILES,inhibition
1,COc1ccc(C(=O)CCC(=O)Nc2ccc(Cl)cc2)cc1,10.1% (inactive)
2,Cc1ccc(S(=O)(=O)N(C)C2(C)CCS(=O)(=O)C2)cc1 (configuration not stated),7.55% (inactive)
3,COc1ccc(Nc2cc(C)nc(-n3nc(C)cc3C)n2)cc1,68.7% (active)
4,CCNC(=S)N(CCc1c(C)[nH]c2ccc(C)cc12)Cc1ccco1,-0.351% (inactive)
5,CSc1ccc(S(=O)(=O)Nc2cccc(F)c2)cc1,-8.25% (inactive)
6,Cc1ccc(S(=O)(=O)N2CCCCC2)cc1NC(=O)CCNC(=O)c1ccccc1,1.31% (inactive)
7,Cc1ccc(-n2ncc3c2CC(C)(C)CC3NC(=O)Cc2c(C)noc2C)cc1 (configuration not stated),50.6% (active)
8,CC(C)Oc1ccc(/C=N/NC(=O)c2nnn(-c3nonc3N)c2CN(C)C2CCCCC2)cc1,-10.3% (inactive)
9,COc1ccc(-c2c(NC(=O)c3ccco3)oc3ccc(Cl)cc3c2=O)cc1,-5.27% (inactive)
10,CC[n+]1c(C)n(-c2ccccc2)c2ccc(NC(C)=O)cc21,35.7% (inactive)
11,O=[N+]([O-])/C=C1\CCCCCN1,-12.2% (inactive)
12,COCc1cc(C)nc(Nc2cc(C)ccc2C)c1C#N,6.05% (inactive)
13,O=C(c1ccc(Cl)s1)N(Cc1nnc(-c2ccccc2Cl)o1)C1CC1,-18.3% (inactive)
14,COc1ccc(C)cc1NC(=O)C(OC(=O)c1cccc(S(=O)(=O)N(C)c2ccccc2)c1)c1ccccc1 (configuration not stated),10.1% (inactive)
15,Cn1c(-c2ccc(C(F)(F)F)cc2)cc2onc(-c3ccccc3)c2c1=O,-242% (inactive)
16,COCCOC(=O)c1[nH]c2c(c1C)C(=O)CC(c1ccc(OC)cc1)C2 (configuration not stated),-19.4% (inactive)
17,O=C(CCNC(=O)c1ccc(Br)cc1)Nc1cccc(S(=O)(=O)N2CCCCC2)c1,51.4% (active)
18,COc1ccc2cc1Oc1ccc(cc1)C[C@H]1c3cc(c(OC)cc3CCN1C)Oc1c(O)c(OC)cc3c1[C@H](C2)N(C)CC3,81.7% (active)
19,O=C(Nc1ccccc1C(=O)N1CCOCC1)c1ccc(CSc2ccccc2)cc1,-0.886% (inactive)
20,CCc1ccc(NC(=O)Cn2nnc(C(=O)NCc3ccc(OC)cc3)c2N)cc1,13.8% (inactive)
21,O=C(NCc1ccc2c(c1)OCO2)c1cc(F)c(F)cc1Cl,-12% (inactive)
22,Cc1c(NS(=O)(=O)c2cc(C(=O)NCCc3ccc(F)cc3)cc(Cl)c2Cl)c(=O)n(-c2ccccc2)n1C,13.5% (inactive)
23,CN(NC(=O)c1ccccc1F)c1nc(C(F)(F)F)nc2ccccc12,35.5% (inactive)
24,O=[N+]([O-])c1ccccc1S(=O)(=O)Nc1cccc2cccnc12,70.3% (active)
25,Nc1nonc1-c1nc2ccccc2n1Cc1ccc(F)cc1,1.66% (inactive)

row,SMILES,inhibition
1,CC(=O)Nc1ccc(Nc2cc(C)nc(Nc3ccc(NC(C)=O)cc3)n2)cc1,-8.27% (inactive)
2,Cc1nnc(N/N=C/c2ccccn2)[nH]c1=O,58.1% (active)
3,Cc1c(/C=N/N2C(=O)C3C4C=CC(C4)C3C2=O)c2ccccc2n1C (configuration not stated),-10.4% (inactive)
4,COc1ccccc1NC(=O)C1CCCN1S(=O)(=O)c1ccc(Cl)cc1 (configuration not stated),-8.88% (inactive)
5,CCOC(=O)c1ccc(NC(=O)Cc2cccs2)cc1,-42.6% (inactive)
6,O=C(CSc1nnc(Nc2ccccc2F)s1)NC1CCCC1,-19.9% (inactive)
7,COC(=O)C1C(=O)c2c([nH]c(C(=O)OCCSC)c2C)CC1C (configuration not stated),-39.9% (inactive)
8,COc1ccc(CS(=O)/C(Cl)=C(/Cl)C(=O)Nc2ccc(OC)nc2)cc1 (configuration not stated),99.4% (active)
9,COC(=O)c1sccc1NC(=S)Nc1ccc(C)cc1,-16.1% (inactive)
10,CCOC(=O)C1=C(C)Nc2nc3ccccc3n2C1c1cccs1 (configuration not stated),7.93% (inactive)
11,COc1ccc(NCc2nnc(SCc3ccccc3)n2-c2ccc(OC)cc2)cc1,-6.88% (inactive)
12,CCOc1ccc(N/C=C/C(=O)c2cc(OC)c(OC)c(OC)c2)cc1,44.3% (inactive)
13,CSc1nc(-c2ccccc2)nc(C(Cl)Cl)n1,11% (inactive)
14,N#Cc1c(NC(=O)c2ccc(N3CCOCC3)c([N+](=O)[O-])c2)sc2c1CCCC2,-30% (inactive)
15,COc1ccc(/C=N/NC(=O)c2ccncc2)cc1CN1CCCc2ccccc21,16.1% (inactive)
16,COc1ccccc1-n1nnnc1SCC(=O)NC(=O)Cc1ccccc1,4.18% (inactive)
17,CC1(C)OC(=O)N2CCc3ccccc3C21C (configuration not stated),11.5% (inactive)
18,CC(=O)c1ccc(N2CCN(C(=O)C3CCN(S(=O)(=O)c4ccc5c(c4)CC(C)N5C(=O)C4CC4)CC3)CC2)cc1 (configuration not stated),-3.75% (inactive)
19,CCN1/C(=C\c2ccc3ccccc3[n+]2CC)Sc2cc(C)ccc21,90.1% (active)
20,Cc1ccc2nc(-c3ccccn3)cc(C(=O)Nc3ccc4c(c3)OCO4)c2c1,11.1% (inactive)
21,COc1ccc(-n2ncc3c2CC(C)(C)CC3NC(=O)CCc2c(C)noc2C)cc1 (configuration not stated),20% (inactive)
22,COc1ccccc1C1C2=C(COC2=O)Nc2cc3c(cc21)OCO3 (configuration not stated),70.3% (active)
23,COC(c1ccccc1)c1nnc(CCC(=O)N2CCN(CCOc3ccccc3)CC2)o1 (configuration not stated),14.1% (inactive)
24,N/C(=N\OC(=O)N1c2ccccc2Sc2ccccc21)c1ccc(Br)cc1,77% (active)
25,COc1ccccc1N1CCN(S(=O)(=O)c2ccc(Cl)cc2)CC1,-16.1% (inactive)

row,SMILES,inhibition
1,CCCc1nnc(SCC(=O)Nc2ccc(C(=O)OCC)cc2)o1,-1.45% (inactive)
2,CC1CCN(c2ccc(C(=O)NCc3ccc4c(c3)OCO4)cc2[N+](=O)[O-])CC1,-1.58% (inactive)
3,O=C1NC(c2cc3c(cc2Cl)OCO3)Oc2ccccc21 (configuration not stated),-7.28% (inactive)
4,O=C(NCCC1CCCCN1S(=O)(=O)c1cccs1)C(=O)Nc1ccc(F)cc1F (configuration not stated),57.9% (active)
5,CSc1ccc(NC(=O)N2CC(C)OC(C)C2)cc1 (configuration not stated),21.7% (inactive)
6,O=C(NCC#CCSc1nnc(-c2cccc3ccccc23)o1)c1cccs1,51.4% (active)
7,Cc1c(NC(=O)Nc2ccccc2Cl)sc(=S)n1C,10.9% (inactive)
8,COC(=O)C1=C(C(=O)OC)[C@@H]2N(C)c3ccccc3[C@@]23C[C@@H](C(=O)OC)N(C(=O)c2ccco2)C3=N1,18.3% (inactive)
9,COc1ccc(OC)c(CCNC(=O)CCn2ccc3cc(S(=O)(=O)N4CCCC4)ccc32)c1,4.04% (inactive)
10,CCCCCCCCn1c2c(c(=N)c3c1CCC3)CCCC2,89.5% (active)
11,Cn1nccc1C(=O)NC1CCCc2c1cnn2-c1ccccc1F (configuration not stated),62.9% (active)
12,COc1ccc(CNS(=O)(=O)c2cc(-c3cc(C)no3)ccc2C(C)C)cc1,50.9% (active)
13,COc1cc(CC(=O)Nc2nc(-c3ccc(F)c(F)c3)cs2)cc(OC)c1OC,49.7% (inactive)
14,Cc1ccc(S(=O)(=O)N2CCN(C(=O)Cc3sc(C)nc3-c3ccc(F)cc3)CC2)c(C)c1,0.534% (inactive)
15,CC(C)CC[n+]1ccn(C2=C([O-])c3ccccc3C(=O)/C2=N\S(=O)(=O)c2ccccc2)c1,6.27% (inactive)
16,O=C(O)c1cc([N+](=O)[O-])c(Nc2cccc3ccccc23)c([N+](=O)[O-])c1,-10.8% (inactive)
17,O=C(CS(=O)(=O)Cc1ccccc1)Nc1cccnc1,7.62% (inactive)
18,CN(Cc1ccccc1)C(=O)CCNC(=O)Cn1cnc2ccccc2c1=O,-2.32% (inactive)
19,O=C(CSc1ncnc2scc(-c3ccccc3)c12)NCc1ccc2c(c1)OCO2,1.29% (inactive)
20,COCc1c(C(=O)N/N=C(\C)c2ccncc2)nnn1-c1nonc1N,-38.2% (inactive)
21,COc1ccccc1C1CCN(c2ccc([N+](=O)[O-])cn2)CC1,1.45% (inactive)
22,COc1ccccc1NC(=O)C1=C(C)Nc2nc3ccccc3n2C1c1cccs1 (configuration not stated),58.1% (active)
